From PubChem BioAssay AID1851 (National Center for Advancing Translational Sciences (NCATS), 2009) come the findings set out here.

Each structure is given as a SMILES string. About 4,000 (25%) of roughly 16,000 compounds were called active. Not shown: some 26% with an inconclusive outcome. Only a sample is shown. A number with no mark means an inactive call. The call rests on the fitted dose curve; in most records, active means well fitted curve in the direction sought with a large enough effect; inconclusive means small, poorly fitted or top-dose-only effect, or effect the other way; inactive means no such curve, though single readings can be large or run the other way.

One may read the AC50 as the midpoint of the concentration-response curve, whichever way the signal moves.
On the % scale 0 is the no-effect control and ±100 the full control effect.

The test deals with Cytochrome P450 2C9 (Homo sapiens) (UniProt P11712). Description: Cytochrome panel assay with activity outcomes. As to conditions: recombinant CYP, pro-luciferin dealkylation, luminescence, p450-cyp2c9; series mostly up to 57.1 µM.
Cytochrome P450 2C9 (Homo sapiens), sequence (P11712 whole entry, looked up): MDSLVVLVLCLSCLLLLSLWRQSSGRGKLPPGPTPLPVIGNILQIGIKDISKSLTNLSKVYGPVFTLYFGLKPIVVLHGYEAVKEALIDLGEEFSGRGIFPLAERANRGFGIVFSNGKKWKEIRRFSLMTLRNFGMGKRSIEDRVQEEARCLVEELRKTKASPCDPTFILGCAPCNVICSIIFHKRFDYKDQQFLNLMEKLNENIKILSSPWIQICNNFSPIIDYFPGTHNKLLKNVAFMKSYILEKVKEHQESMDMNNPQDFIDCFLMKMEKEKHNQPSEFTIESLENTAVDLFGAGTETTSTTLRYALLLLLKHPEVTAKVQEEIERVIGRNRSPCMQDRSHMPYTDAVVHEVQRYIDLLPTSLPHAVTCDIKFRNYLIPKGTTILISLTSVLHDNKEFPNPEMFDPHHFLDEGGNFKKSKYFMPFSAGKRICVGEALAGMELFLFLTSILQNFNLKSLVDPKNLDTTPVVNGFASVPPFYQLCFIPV
Regarding `CCOC(=O)CSc1n[nH]c(NC(=O)c2ccccc2)n1`, the AC50 entry is “inactive”. Turning to `Cc1cccc(C)c1NC(=O)/C(C#N)=C/c1cccs1`, the AC50 was 11200 nM (active). In the case of `Cc1ccc(S(=O)(=O)N[C@H]2COC(=O)C/C=C\[C@H](C)[C@@H](NS(=O)(=O)c3ccc(C)cc3)COC(=O)C/C=C\[C@@H]2C)cc1`, the activity, negative = inhibition is -6.21% [at 11.4 µM]. As to `O=C(Nc1ccc(F)cc1)c1ccc(-n2ccnc2)nc1`, the AC50 was 178 nM (active).

On to `COc1ccc(-c2cc(C(=O)Nc3cnn(Cc4ccccc4C)c3)no2)cc1OC`, for which the AC50 result is “inactive”.

As for `CCOc1ccc(CCNC(=O)C2CC(=O)N(C3CCCC3)C2)cc1OCC` (centres undefined), the AC50 result is “inactive”. Take `C[C@@H]1CCN=C(N)S1`: the AC50 result is “inactive”. For the compound `CCS(=O)(=O)N1CCCC(C(=O)NCCCOC(C)C)C1` (centres undefined), the AC50 entry was “inactive”. Same read-out and setting: the same measure for `CC(C)(C(=O)c1cccnc1)c1cccnc1`: “inactive”. On the same count and under the same terms, the same measure for `COc1ccc(/C(C#N)=C/c2c(-c3ccc(Cl)cc3)nc3c(C)cccn23)cc1`: 5010 nM (active); for `CCCS(=O)(=O)N1CCCC(C(=O)NCCN(C)Cc2ccccc2)C1` (centres undefined): “inactive”. On the same count and under the same terms, then `O=C(O)Cc1sc(-c2ccc(Cl)cc2)nc1-c1ccccc1`, with 2000 nM (active). For the compound `Cc1c(Cl)cccc1NC(=O)c1ccc(-n2ccnc2)nc1`, the AC50 was 79.4 nM (active).

With `Clc1ccccc1-c1nc(N2CCNCC2)c2ccccc2n1`, the activity, negative = inhibition was 2.98% [at 2.29 µM]. On to `COc1ccc(CNc2ccnc(-c3ccccc3C(F)(F)F)n2)c(OC)c1`, for which the activity, negative = inhibition is 3.78% [at 2.29 µM].

Regarding `COc1cc(Br)c(C(C)NC(=O)c2cccc(Br)c2)cc1OC` (centres undefined), the AC50 was 2820 nM (active). Same read-out and setting: the same measure for `COc1ccc(C(=O)NC(C)c2cc(OC)c(OC)cc2Br)cc1` (centres undefined): 12600 nM (active); for `CCN1C(=O)C=CC1=O`: “inactive”. The same measure, in the same setting: then `Cc1ccc(N2C(=O)c3n[nH]c(C)c3C2c2ccccn2)cc1` (centres undefined), with “inactive”; and `COc1ccc(-c2nc3cnc(N(C)C)nc3n(CCc3ccccc3)c2=O)cc1`, with “inactive”. Turning to `CCOC(=O)Cc1csc(NC(=O)c2ccc(Cl)nc2)n1`, the AC50 was 11200 nM (active). The same measure, in the same setting: the same measure for `CC(=O)NNC(=O)C(O)(c1ccccc1)c1ccccc1`: “inactive”. The same measure, in the same setting: then `CCOC(=O)Cc1csc(NC(=O)c2sc3nc4ccc(CC)cc4cc3c2N)n1`, with 447 nM (active).

Consider `Nc1nc2c(C(=O)NCc3cccs3)nnn2c2cccc(Cl)c12`, for which the activity, negative = inhibition is 12.5% [at 11.4 µM].

Take `O=C1[C@H]2[C@H]3[C@H](O)[C@H](O)C/C(=N/OC[C@@H](O)COCc4ccco4)[C@@H]3CC[C@@H]2C(=O)N1C[C@@H]1CCCO1`: the activity, negative = inhibition was 39.3% [at 11.4 µM]. The same measure, in the same setting: then `O=C(O)C[C@H](Cc1ccc2c(c1)OCO2)C(=O)O`, with -23.6% [at 11.4 µM].

Take `COc1ncc2nc(-c3cc(F)cc(F)c3)c(=O)n(CCC#N)c2n1`: the AC50 result is “inactive”. Regarding `O=C(O)/C=C\C=C/c1ccc2c(c1)OCO2`, the activity, negative = inhibition is -5.25% [at 11.4 µM]. On to `N#Cc1cccc(-c2nc(NCc3ccccc3)c3ccccc3n2)c1`, for which the activity, negative = inhibition is -29.7% [at 2.29 µM]. For the compound `NC(=NCc1ccc(Cl)c(Cl)c1)NC(=O)c1nc(Cl)c(N)nc1N`, the AC50 result is “inactive”. For the compound `COc1ccc(CC(=O)O/N=C(\N)Cc2ccc(OC)cc2)cc1`, the AC50 result is “inactive”. Take `C=CC[C@H](N)C(=O)O`: the AC50 result was “inactive”. The same measure, in the same setting: then `COc1ccc(/C(O)=C2/C(=O)C(=O)N(Cc3cccnc3)C2c2ccco2)cc1OC` (centres undefined), with 8910 nM (active); and `COc1cccc(Nc2ncc3nc(-c4cccs4)c(=O)n(-c4ccccc4)c3n2)c1`, with “inactive”. Same read-out and setting: then `Cc1cccc(C(=O)NNC(=O)C2CCCO2)c1` (centres undefined), with “inactive”. The same measure, in the same setting: then `CCOc1cccc(/C(O)=C2/C(=O)C(=O)N(Cc3cccnc3)C2c2ccco2)c1` (centres undefined), with 1580 nM (active). Turning to `CC(C)(C)c1onc(OCP(=O)(O)O)c1C[C@@H](N)C(=O)O`, the AC50 entry was “inactive”. Regarding `CCOc1ccc(-n2c(SCC(=O)Nc3ccc(OC)cc3OC)nc3c(c2=O)SCC3)cc1`, the AC50 is 4470 nM (active). Still for that read-out and setting: then `c1ccc(-n2ncc3c(NCCCN4CCOCC4)ncnc32)cc1`, with “inactive”. For the compound `CC(C)Oc1cccc(-n2c(CCc3c[nH]c4ccc(Br)cc34)nc3ccccc3c2=O)c1`, the AC50 entry was “inactive”.

As for `COC(=O)/C=C\CCc1coc(/C=C\CNC(=O)OC)n1`, the activity, negative = inhibition is -17.2% [at 11.4 µM]. As to `Cc1nc2cnc(N(C)C)nc2n(C)c1=O`, the AC50 result was “inactive”. For `CO[C@@H]1COC(=O)C/C=C\[C@H](C)COC(=O)[C@H](Cc2ccccc2)NC(=O)C/C=C\[C@H]1C`, the activity, negative = inhibition is -22.5% [at 11.4 µM].

Consider `Cc1cc([N+](=O)[O-])ccc1-c1ccc(C2Nc3ccccc3C(=O)N2O)o1` (centres undefined), for which the AC50 was 2820 nM (active). Turning to `CN1CCN(c2ncc3nc(-c4cn(C)c5ccccc45)c(=O)n(-c4ccccc4)c3n2)CC1`, the AC50 entry is “inactive”.

On to `CN1CCN(CCCBr)CC1`, for which the activity, negative = inhibition is 18% [at 11.4 µM].

For the compound `COC(=O)c1ccc(N2CCN(c3ccccc3)CC2)c(NC(=O)C2CC2)c1`, the AC50 result was “inactive”. As to `CCN(CC)CCOC(=O)c1ccc(N)cc1`, the AC50 result is “inactive”. On the same count and under the same terms, then `CCOc1ccc(-n2c(SCC(=O)Nc3ccc4c(c3)OCCO4)nc3c(c2=O)SCC3)cc1`, with 2820 nM (active). Turning to `c1ccc2c(CN3CCN(Cc4c[nH]c5ccccc45)CC3)c[nH]c2c1`, the activity, negative = inhibition is -0.0395% [at 11.4 µM].

Take `NC/C=C\C(=O)O`: the AC50 entry is “inactive”. On the same count and under the same terms, the same measure for `COc1ccccc1CCn1c(=O)c(-c2cc(F)cc(F)c2)nc2cncnc21`: 1580 nM (active). Still for that read-out and setting: then `Cc1cc(C)n(-c2ccc(F)cc2)c(=O)c1C(=O)O`, with “inactive”. Turning to `O=C1Nc2ccccc2C1=Nc1ccc(S(=O)(=O)Nc2nccs2)cc1`, the activity, negative = inhibition was 8.43% [at 11.4 µM]. On the same count and under the same terms, the same measure for `O=C(O)c1cc(N=Nc2ccc([N+](=O)[O-])cc2)ccc1O`: -19.1% [at 11.4 µM]. Consider `CC(C)CO/N=C1/C[C@@H](O)[C@@H](O)[C@@H]2[C@@H]3C(=O)N(Cc4ccc5c(c4)OCO5)C(=O)[C@H]3CC[C@@H]12`, for which the activity, negative = inhibition was -17.6% [at 11.4 µM]. The same measure, in the same setting: the same measure for `Cc1ccc(C)c(C(=N)c2ccccc2Cc2ccccc2)c1`: -26.1% [at 11.4 µM]. As for `Cc1ccc(S(=O)(=O)Oc2cc(N)c3c(n2)CCC3)cc1`, the activity, negative = inhibition is 20.5% [at 11.4 µM]. Still for that read-out and setting: the same measure for `CN1CCN(c2ccncc2S(=O)(=O)N2CCN(C)CC2)CC1`: 14.6% [at 11.4 µM]. Take `BrC(c1cccc2ccccc12)c1cccc2ccccc12`: the AC50 was 3160 nM (active). For the compound `CCOC(=O)N1CCN(C(=O)CSCc2ccc(Cl)cc2)CC1`, the AC50 result is “inactive”. In the case of `Cc1nn(CCc2n[nH]c(=S)n2-c2ccc(F)c(Cl)c2)c(C)c1[N+](=O)[O-]`, the AC50 entry is “inactive”. On the same count and under the same terms, then `CN(Cc1ccccc1)Cn1ccnc1`, with 2510 nM (active).

Take `COc1cccc(/C(O)=C2/C(=O)C(=O)N(Cc3cccnc3)C2c2ccco2)c1` (centres undefined): the AC50 was 398 nM (active).

Consider `Cc1c(C)n(C(=O)CN2CCC(C)CC2)c2ccccc12`, for which the AC50 entry is “inactive”. Still for that read-out and setting: the same measure for `C[C@@H]1c2cccc(O)c2C(O)=C2C(=O)[C@@]3(O)C(O)=C(C(N)=O)C(=O)[C@@H](N(C)C)[C@@H]3[C@@H](O)[C@@H]21`: “inactive”; for `CS(=O)(=O)N(CC(=O)Nc1c(F)cccc1F)c1ccc(C23CC4CC(CC(C4)C2)C3)cc1`: 3980 nM (active); for `O=C(Oc1ccccc1)N1CCC2(CC1)CCN(c1ccccc1)CC2`: “inactive”.

Consider `Clc1ccccc1-c1nccc(NCCN2CCOCC2)n1`, for which the activity, negative = inhibition was 29.8% [at 2.29 µM].

As for `CCOc1ccc(NC(=O)N2CCC(C(N)=O)(N3CCCCC3)CC2)cc1`, the AC50 entry is “inactive”. On the same count and under the same terms, then `Cc1ccc(S(=O)(=O)/N=C2/NC(=O)/C(=C/c3cccnc3)S2)cc1`, with 79.4 nM (active); and `CC(C)c1ccc(/C=N/NC(=O)CN(c2cccc(Cl)c2Cl)S(C)(=O)=O)cc1`, with 8910 nM (active); and `CCN(CC)CCCNC(=O)CC1Sc2ccccc2NC1=O` (centres undefined), with “inactive”.

In the case of `C[C@H]1NC(=O)NC1=O`, the AC50 entry is “inactive”. Same read-out and setting: the same measure for `O=C(Nc1ccc2c(c1)nc1n2CCN(C2CCCCC2)C1)NC1CCCCC1`: 14100 nM (active). The same measure, in the same setting: then `CN1CCN(c2ncc3nc(-c4ccc(Cl)cc4)c(=O)n(CCC#N)c3n2)CC1`, with “inactive”. Same read-out and setting: then `CCOc1ccc(NC(=O)C(=O)NCC2CCCN2CC)cc1` (centres undefined), with “inactive”; and `COCCn1c(=O)c(-c2cn(C)c3ccccc23)nc2cnc(Oc3ccccc3)nc21`, with “inactive”. As for `CS[C@@H](CC(=O)O)C(=O)O`, the activity, negative = inhibition is -8.91% [at 11.4 µM]. For `COc1ccccc1CCn1c(=O)c(-c2cccc(F)c2)nc2cncnc21`, the AC50 is 2510 nM (active). Still for that read-out and setting: then `COc1ccccc1CNC(=O)CSc1nc2nc(C)cc(C)n2n1`, with “inactive”. As for `CCCCCC(=O)O[C@H](CC(=O)O)C[N+](C)(C)C`, the AC50 entry was “inactive”. The same measure, in the same setting: then `CN1CCN(c2nc(-c3ccccc3)cc(C(F)(F)F)n2)CC1`, with “inactive”; and `CCN(CC)CCC[C@H](C)Nc1c2ccc(Cl)cc2nc2ccc(OC)cc12`, with “inactive”. On the same count and under the same terms, then `CC(C)(Oc1ccc(Cl)cc1)C(=O)Nc1ccncc1`, with 501 nM (active); and `CC(C)(Oc1ccc(Cl)cc1)C(=O)Nc1cccnc1`, with 14100 nM (active). Take `COc1ccc(O[C@H]2C=C[C@@H](c3ccccc3)O[C@@H]2CO/N=C(\C)CCN2CCc3nc(-c4ccccc4)c(-c4ccccc4)cc3C2)cc1`: the activity, negative = inhibition was -13.6% [at 11.4 µM].

Regarding `CCC[C@@H]1O[C@@H]2C[C@@H]3[C@H]4CCC5=CC(=O)C=C[C@@]5(C)[C@H]4[C@H](O)C[C@@]3(C)[C@@]2(C(=O)CO)O1`, the activity, negative = inhibition is -19% [at 25.6 µM]. Still for that read-out and setting: then `c1cncc(CNc2ncncc2-c2cccnc2)c1`, with 4.39% [at 2.29 µM].

With `Cc1cccc(Cn2ncc(Cl)c(Cl)c2=O)c1`, the AC50 result was “inactive”.

In the case of `Fc1ccc(C2CC(c3ccco3)=NN2c2ccccc2)cc1` (centres undefined), the AC50 is 1410 nM (active). In the case of `C[C@@]12CCC(=O)C=C1CC[C@@H]1[C@@H]2[C@H](O)C[C@]2(C)[C@@H]1CC[C@]2(O)C(=O)COC(=O)CCC(=O)O`, the AC50 result was “inactive”.

Regarding `CCN(CC)C(=O)Cn1cc(/C=C(\C#N)C(=O)N2CCN(c3ccccc3)CC2)c2ccccc21`, the AC50 is 3550 nM (active). For `Cc1cccc(NC2=NC(=S)N(c3ccc(C(=O)O)cc3)C23CCCCC3)c1`, the AC50 was 25100 nM (active).
